WRN inhibitor: qHTS for Inhibitors of WRN Helicase | Potency, µM (titrated, usually from 114 µM), actives largely listed as inhibitors | 360,000 compounds, 0.46% hits | AID 651768, 2012 | WRN helicase unwinding, fluorescent forked duplex, kinetic; further: nearly all actives have a fitted effect of over 55% in size
Target sequence (Q14191 whole entry, looked up): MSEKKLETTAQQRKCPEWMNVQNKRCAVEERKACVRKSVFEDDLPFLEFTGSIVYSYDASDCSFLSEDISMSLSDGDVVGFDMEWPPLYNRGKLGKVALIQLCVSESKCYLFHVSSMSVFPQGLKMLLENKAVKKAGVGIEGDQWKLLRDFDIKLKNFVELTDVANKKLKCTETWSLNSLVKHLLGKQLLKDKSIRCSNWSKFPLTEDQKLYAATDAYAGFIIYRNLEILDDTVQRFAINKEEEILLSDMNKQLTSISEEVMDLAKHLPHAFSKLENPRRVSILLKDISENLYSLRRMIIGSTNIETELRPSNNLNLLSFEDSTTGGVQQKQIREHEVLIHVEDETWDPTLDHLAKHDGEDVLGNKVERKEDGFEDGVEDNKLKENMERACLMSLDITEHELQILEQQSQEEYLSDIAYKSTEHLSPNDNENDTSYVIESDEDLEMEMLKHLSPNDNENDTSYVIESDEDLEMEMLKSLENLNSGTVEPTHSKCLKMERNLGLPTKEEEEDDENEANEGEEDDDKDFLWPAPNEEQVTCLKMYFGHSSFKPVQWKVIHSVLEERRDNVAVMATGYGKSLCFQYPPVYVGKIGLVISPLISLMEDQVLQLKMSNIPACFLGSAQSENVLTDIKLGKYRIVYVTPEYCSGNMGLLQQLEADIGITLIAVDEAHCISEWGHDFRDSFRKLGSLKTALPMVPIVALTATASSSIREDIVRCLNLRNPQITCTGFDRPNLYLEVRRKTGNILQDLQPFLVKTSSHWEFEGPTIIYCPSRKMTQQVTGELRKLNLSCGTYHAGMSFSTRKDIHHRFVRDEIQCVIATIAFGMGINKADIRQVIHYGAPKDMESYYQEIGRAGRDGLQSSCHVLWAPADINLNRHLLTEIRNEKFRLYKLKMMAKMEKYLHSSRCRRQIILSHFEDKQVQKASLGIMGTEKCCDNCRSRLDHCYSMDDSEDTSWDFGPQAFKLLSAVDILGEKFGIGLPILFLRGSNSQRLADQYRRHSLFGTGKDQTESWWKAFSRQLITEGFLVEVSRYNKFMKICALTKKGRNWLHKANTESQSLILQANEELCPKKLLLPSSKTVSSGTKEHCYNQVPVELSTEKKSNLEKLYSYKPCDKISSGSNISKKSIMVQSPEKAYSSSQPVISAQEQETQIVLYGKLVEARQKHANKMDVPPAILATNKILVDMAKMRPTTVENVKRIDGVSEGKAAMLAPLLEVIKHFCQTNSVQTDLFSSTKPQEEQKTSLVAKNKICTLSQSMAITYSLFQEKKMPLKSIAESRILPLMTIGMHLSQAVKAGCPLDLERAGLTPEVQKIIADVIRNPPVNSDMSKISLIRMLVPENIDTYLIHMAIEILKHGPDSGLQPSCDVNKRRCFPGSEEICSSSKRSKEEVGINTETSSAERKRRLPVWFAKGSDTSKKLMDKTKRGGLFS
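WRN at 20 nM final preincubated with compound 15 min at room temperature; reaction started with 100 nM fluorophore/quencher forked duplex oligonucleotide and 2 mM ATP final. Unwinding followed kinetically by red fluorescence (ex 525, em 598 nm).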
RECQ1 inh: qHTS Assay for Inhibitors of RecQ-Like Dna Helicase 1 (RECQ1). ATP-dependent DNA helicase Q1 (Homo sapiens), P46063. RECQ1 DNA unwinding, red fluorescence kinetic read. Potency, µM (top dose mostly 57.3 µM), actives largely listed as inhibitors. 240,000 compounds, 0.54% hits. AID 2549, 2010; further: nearly all actives have a fitted effect of over 30% in size
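RECQ1T1 50 nM; forked duplex (20 bp + 30-nt ss tails) 200 nM, ATP 2 mM final; pH 8.0, 2 mM MgCl2, 2.5 ug/ml poly(dI-dC); 15 min compound preincubation; discontinuous kinetic read over 2 h at RT.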
APE1 inh-1: qHTS Assay for Inhibitors of the Human Apurinic/apyrimidinic Endonuclease 1 (APE1); recombinant APE1, TAMRA/BHQ-2 abasic DNA cleavage fluorescence; Potency, µM (highest dose often 65.8 µM), most hits filed as inhibitors; 350,000 compounds, 0.35% hits; further: nearly all actives have a fitted effect of over 55% in size
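Enzyme (0.75 nM final) and test compound are incubated 15 min at room temperature before adding 50 nM quenched THF abasic-site duplex. Cleavage dequenches TAMRA, followed at 525/598 nm over three reads one minute apart.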
BLM helicase inh: qHTS Assay for Inhibitors of Bloom's syndrome helicase (BLM). recombinant BLM DNA unwinding, fluorescence dequenching. Potency, µM (doses to about 56.1 µM), actives largely listed as inhibitors. 350,000 compounds, 0.2% hits. AID 2528, 2010; further: nearly all actives have a fitted effect of over 35% in size
L3MBTL1 inh: qHTS Assay for the Inhibitors of L3MBTL1; Potency, µM (titrated, usually from 57.1 µM), usual class: inhibitors; Lethal(3)malignant brain tumor-like protein 1 (Homo sapiens), Q9Y468; AlphaScreen L3MBTL1–H3K9me1 peptide binding; 230,000 compounds, 0.66% hits; AID 485360, 2010; further: nearly all actives have a fitted effect of over 60% in size
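L3MBTL1 50 nM + b-AHA-H3(1-15)K9me1 75 nM, 30 min RT; compound added, 30 min RT; streptavidin donor/Ni-chelate acceptor beads 10 ug/mL each final, 30 min RT dark; AlphaScreen read.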
FEN1 inh: qHTS Assay for the Inhibitors of Human Flap endonuclease 1 (FEN1); Potency, µM (series often up to 114 µM), actives largely listed as inhibitors; Recombinant FEN1 flap cleavage, fluorescence, 15 min; 390,000 compounds, 0.35% hits; further: nearly all actives have a fitted effect of over 65% in size
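Nuclease activity of 10 nM FEN1 was measured after 15 min of room-temperature exposure to titrated compounds, by adding 50 nM flap substrate and reading plates at 0 and 15 min.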
DNA dye displace: Counterscreen for APE1 Inhibitors: Fluorescent Dye Displacement Assay. Potency, µM (top dose mostly 28.5 µM), hits mostly inhibitors. DNA fluorescent dye displacement counterscreen, fluorescence. 480 compounds, 7% hits. shares compounds with APE1 inh-1. AID 2564, 2010;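 further: loss of thiazole orange fluorescence as the dye is displaced from duplex DNA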
Endo IV inh: Counterscreen for APE1 Inhibitors: qHTS Assay for Inhibitors of Endonuclease IV | shares compounds with APE1 inh-1 | 560 compounds, 4% hits | E. coli Endo IV, fluorogenic AP-site DNA cleavage | Potency, µM (series often up to 27.1 µM), actives largely listed as inhibitors
APE1 inh-2: Confirmation qHTS Assay for Inhibitors of the Human Apurinic/apyrimidinic Endonuclease 1 (APE1); shares compounds with APE1 inh-1; purified APE1, fluorogenic abasic-site DNA cleavage; Potency, µM (series often up to 57.1 µM), most hits filed as inhibitors; 750 compounds, 44% hits; AID 2572, 2010; further: nearly all actives have a fitted effect of over 30% in size
APE1 FP inh: qHTS FP-Based Assay for Inhibitors of the Human Apurinic/apyrimidinic Endonuclease 1 (APE1); shares compounds with APE1 inh-1; APE1 binding to TAMRA-labelled double-stranded DNA, fluorescence polarization displacement; Potency, µM (doses to about 28.5 µM), actives largely listed as inhibitors; 480 compounds, 7% hits; AID 2573, 2010
Large screens that a line does not name were inactive (follow-up assays come after a bar, where shown). Sampled rows, rich in hits. Any-hit rate of the full collection: about 1%. The call rests on the fitted dose curve; in most records, active means well fitted curve in the direction sought with a large enough effect; inconclusive means small, poorly fitted or top-dose-only effect, or another doubt; inactive means no such curve, though single readings can be large; an effect the other way counts as inactive or inconclusive.

Cc1nc2ccc(NC(=S)N3CCOCC3)cc2nc1C	APE1 inh-1 inconclusive | DNA dye displace inactive | Endo IV inh inactive | APE1 inh-2 inactive | APE1 FP inh inactive
CC(=O)OC1CC2C(C)(C)C(O)CC[C@@]2(C)C2CC[C@@]3(C)C(c4ccoc4)OC(=O)C4OC43[C@]12C (stereo not given in full)	APE1 inh-1 inconclusive (no result: WRN inhibitor, L3MBTL1 inh, FEN1 inh) | DNA dye displace inactive | Endo IV inh inactive | APE1 inh-2 inconclusive | APE1 FP inh inactive
CCCNC(=O)C1(C)CCCN(C(=O)c2c(F)ccc(C)c2F)C1 (stereo not given)	none (no result: RECQ1 inh, APE1 inh-1, BLM helicase inh, L3MBTL1 inh, FEN1 inh)
Cc1cc(C=O)c(C)n1-c1ccc(Cl)c(C(=O)O)c1	WRN inhibitor inconclusive, RECQ1 inh 28µM, APE1 inh-1 5.6µM, L3MBTL1 inh 4µM, FEN1 inh inconclusive | DNA dye displace inactive | Endo IV inh inactive | APE1 inh-2 8.9µM | APE1 FP inh inactive
O=C(CO)[C@@H](O)[C@H](O)[C@@H](O)CO	none (no result: WRN inhibitor, RECQ1 inh, BLM helicase inh, L3MBTL1 inh, FEN1 inh)
O=C(c1cccs1)N(Cc1ccco1)c1ccc(O)cc1	none (no result: WRN inhibitor, RECQ1 inh, APE1 inh-1, BLM helicase inh, L3MBTL1 inh)
NS(=O)(=O)c1ccc(N=Nc2ccc(=O)[nH]c2O)cc1	WRN inhibitor 50µM, APE1 inh-1 16µM, L3MBTL1 inh inconclusive, FEN1 inh 79µM | APE1 inh-2 inconclusive
O=C(O)c1ccccc1-n1cccc1C(=O)O	APE1 inh-1 inconclusive, L3MBTL1 inh inconclusive | DNA dye displace inactive | Endo IV inh inactive | APE1 inh-2 13µM | APE1 FP inh inconclusive
O=C1CCCc2oc3ccc(NS(=O)(=O)c4cccc5cccnc45)cc3c21	APE1 inh-1 inconclusive | APE1 inh-2 inconclusive
COc1ccccc1CNS(=O)(=O)c1ccc2[nH]c3c(c2c1)CCCCC3	none (no result: WRN inhibitor, RECQ1 inh, APE1 inh-1, L3MBTL1 inh)
Cc1cn2c(=O)cc(COc3cccc(NC(=O)c4ccccc4Cl)c3)nc2s1	none (no result: WRN inhibitor, RECQ1 inh, APE1 inh-1, L3MBTL1 inh)
COc1ccc(-c2cc(C(=O)Nc3cc(C)on3)no2)cc1	none
O=C1C=C(Nc2ccccc2C(=O)O)c2ccccc2C1=O	FEN1 inh inconclusive (no result: L3MBTL1 inh)
Cn1cnnc1SCC(=O)Nc1nc(-c2ccccc2)cs1	APE1 inh-1 inconclusive | DNA dye displace inactive | Endo IV inh inactive | APE1 inh-2 inconclusive | APE1 FP inh inactive
Cc1c(NC(=O)/C(C#N)=C/c2ccccc2)c(=O)n(-c2ccccc2)n1C	none (no result: L3MBTL1 inh)
